Many of the other results were omitted from the sample, so hits are more common in it than they were.
VHR inh color: blocks the human dual specificity phosphatase VHR1; P51452; recombinant VHR phosphatase, colorimetric substrate read-out; inhibition, % at 20 µM; 0.7% of 50,000 active; in the data active = inhibition above about 60%
Target sequence (P51452 whole entry, looked up): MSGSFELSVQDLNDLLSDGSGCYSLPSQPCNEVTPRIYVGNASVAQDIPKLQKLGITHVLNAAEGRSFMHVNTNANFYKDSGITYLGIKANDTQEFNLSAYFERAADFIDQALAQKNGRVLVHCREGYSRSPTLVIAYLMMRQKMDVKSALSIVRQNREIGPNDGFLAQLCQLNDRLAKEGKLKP
An asterisk follows results filed as active.

What do the screens show for `O=C(COc1ccc2ccccc2c1)N1CCN(S(=O)(=O)c2ccc(Cl)cc2)CC1`?
VHR inh color: -9.1

How did CC(=O)Nc1ccc(C2Nc3cc(C)c(C)cc3NC3=C2C(=O)CC(C)(C)C3)cc1 (stereo unspecified) do in these assays?
VHR inh color: 100.1*

Results for Cc1occc1C(=O)NCc1cccnc1 ?
VHR inh color: -18.8

Results for Cc1ccsc1/C=C1\SC(=S)N(c2ccccc2)C1=O ?
VHR inh color: -13.3

How did CC1CCc2c(sc(NC(=O)c3cccnc3)c2C#N)C1 (stereo unspecified) do in these assays?
VHR inh color: -34.2

What do the screens show for `CCCCOc1ccc(C(=O)Nc2sc(C)c(CC)c2C(N)=O)cc1`?
VHR inh color: 69.5*

What do the screens show for `O=C(Nc1nccs1)C1(c2ccccc2)CC1(Cl)Cl` (stereo unspecified)?
VHR inh color: -5.7

How did O=C1NC(=S)N(c2cccc(Br)c2)C(=O)/C1=C/c1ccc(O)c(Cl)c1 do in these assays?
VHR inh color: -5.0

Results for O=C(O)CCCN1C(=O)/C(=C/C=C/c2ccccc2)SC1=S ?
VHR inh color: 3.2

What do the screens show for `CCOc1cc2c(c([N+](=O)[O-])c1)NC(c1ccccc1)C1CC=CC21` (stereo unspecified)?
VHR inh color: 1.6

What do the screens show for `O=C1CC(c2ccccc2)CC2=C1C(c1ccc(Cl)c(Cl)c1)Nc1ccccc1N2` (stereo unspecified)?
VHR inh color: -16.6

What do the screens show for `Cn1cccc1/C=C1/C(=O)NC(=S)N(c2ccc(Cl)cc2)C1=O`?
VHR inh color: 70.4*

What do the screens show for `Cc1c(C(=O)Nc2ccc(Cl)cc2)cnn1-c1ccccc1`?
VHR inh color: -14.6

How did O=C1CC(=O)N(c2cccc(Cl)c2)N1 do in these assays?
VHR inh color: 74.6*

What do the screens show for `Nc1cc(Cl)c(S(=O)(=O)NC2CCCCC2)cc1S(=O)(=O)NC1CCCCC1`?
VHR inh color: -2.3

Results for O=C1NC(=S)N(c2ccc(Cl)c(Cl)c2)C(=O)/C1=C/c1cccs1 ?
VHR inh color: 7.3

What do the screens show for `O=C1NC(=S)N/C1=C/c1ccc(-c2cc(C(=O)O)ccc2Cl)o1`?
VHR inh color: -4.9

Results for O=C(Nc1ccc(Cl)cc1)c1ccc(-c2cccc(Cl)c2)o1 ?
VHR inh color: 21.6

What do the screens show for `Cc1cc(Br)ccc1N1C(=O)/C(=C/c2cccs2)C(=O)NC1=S`?
VHR inh color: 102.4*

What do the screens show for `S=C(Nc1ccc2c(c1)oc1ccccc12)Nc1cccc2ccccc12`?
VHR inh color: 105.7*

What do the screens show for `O=C(N/N=C/c1ccccc1Cl)c1ccc(Cl)cc1O`?
VHR inh color: -3.3

How did O=C(NCc1cccnc1)c1cc(-c2ccccc2)nc2ccccc12 do in these assays?
VHR inh color: 4.4

How did CCOc1ccc(N2Cc3ccccc3C2)cc1 do in these assays?
VHR inh color: -7.2

How did COCCOC(=O)C1=C(C)NC(=S)NC1c1ccc(OC)c(OC)c1 (stereo unspecified) do in these assays?
VHR inh color: 6.9

How did C=CCN1C(=O)/C(=C/c2cccc(OCc3ccccc3Cl)c2)SC1=S do in these assays?
VHR inh color: -29.8

Results for CCCN(CCC)C(=O)c1ccc(C(=O)c2cc(OC)ccc2OC)cc1 ?
VHR inh color: 2.7

Results for N#Cc1c(-c2ccccc2)cc(-c2ccccc2Cl)c(C#N)c1N ?
VHR inh color: 7.4

What do the screens show for `CC(C)OC(=O)C1C(=O)CC(C)(O)C(C(=O)OC(C)C)C1c1cccc(F)c1` (stereo unspecified)?
VHR inh color: -29.0

How did Cc1cc(/C=C2/SC(=O)NC2=O)c(C)n1-c1cccc(Cl)c1 do in these assays?
VHR inh color: -3.1

Results for Cc1ccc([N+](=O)[O-])cc1/C=C1/C=C(c2ccccc2)OC1=O ?
VHR inh color: 95.8*

How did COC(=O)CN1C(=O)/C(=C\c2ccc(C)cc2)SC1=S do in these assays?
VHR inh color: 12.9

Results for CC1=NN(c2ccccc2)C(=O)/C1=C\c1ccc(N2CCOCC2)c([N+](=O)[O-])c1 ?
VHR inh color: 16.2

Results for O=C(CCN1C(=O)c2ccccc2C1=O)NCc1ccncc1 ?
VHR inh color: -18.1

What do the screens show for `Nc1csc(C(c2ccccc2)c2ccccc2)n1`?
VHR inh color: 2.3

What do the screens show for `O=S(=O)(N/N=C/c1cccs1)c1ccc(Cl)cc1`?
VHR inh color: -19.8

What do the screens show for `C=CCN1C(=O)/C(=C\c2ccc(-c3ccc(C)cc3Br)o2)C(=O)NC1=S`?
VHR inh color: 87.8*

How did CN(C)c1ccc(/C=C2/SC(=O)N(c3ccccc3)C2=O)cc1 do in these assays?
VHR inh color: -13.8

How did O=C(Nc1ccccc1C(=O)N1CCOCC1)c1ccccc1F do in these assays?
VHR inh color: -20.6

Results for CN1C(=O)/C(=C\c2ccc([N+](=O)[O-])o2)SC1=S ?
VHR inh color: -3.6

What do the screens show for `COc1cc(C2/C(=C(\O)c3ccc(F)cc3)C(=O)C(=O)N2CCCCCC(=O)O)ccc1O` (stereo unspecified)?
VHR inh color: -3.1

How did CCOc1ccccc1NC(=O)C1C2CCC3C(CCC21)C3(Cl)Cl (stereo unspecified) do in these assays?
VHR inh color: 119.3*

How did CC(=O)Nc1ccc(Cl)c(-c2nc3ccccc3s2)c1 do in these assays?
VHR inh color: -26.6

Results for COc1cccc(C(=O)NNC(=O)c2ccc(OC)cc2OC)c1 ?
VHR inh color: 65.2

What do the screens show for `OCc1nc2ccccc2n1Cc1ccc2ccccc2c1`?
VHR inh color: 13.5

What do the screens show for `COc1ccc(C2CC(=O)C3=C(C2)Nc2ccccc2NC3c2ccc(SC)cc2)cc1OC` (stereo unspecified)?
VHR inh color: 43.0

Source: PubChem BioAssay
